Test results as given in the supplement of paper PMC6555819.

Test system: VDR:RXRa (NR concentration 270 nM, RXRa partner concentration 90 nM)
Assay: PBM binding z-score (relative to random genomic background probes); higher = stronger binding; sequences stand for … in GC…GCGATTGACAGCGTAGAATGAAGG
Method: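 Protein-binding microarray (Agilent 4x180K custom design, double-stranded 60-nt probes: 5' GC cap, 34-nt variable region, 24-nt constant primer region; full probe sequence given). Purified or IVT nuclear receptor:RXRα heterodimers (3:1 NR:RXRα, mostly 270:90 nM) or homodimers were incubated for 1 h in PBS with 2% milk and no ligand, then detected with Alexa488 antibodies. Fluorescence from o1-orientation probes (~5 replicates averaged) was converted to z-scores against 500 random hg19 background probes. Variable regions are seed direct-repeat (DR0–DR5) sites, all their single-nucleotide variants and half-site ablations.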

Sequence | PBM binding z-score
CCTACTGGGCCAAGGTCATAGATCAGTCAAAGCA | 2.87
TAGCCTAGGTCATTCAGGGGTCAGTATAGAAAGC | 6.03
TAGCCTAAGTCATGGGCCAGTATACCACGCGAAC | -0.25
TCGAGTAGGTTACGGGGGCATGCAGGGATGAAGA | 3.43
TTACCAAGGTGACCTGAGGTCGTTGATCCAACTC | 4.87
CGAACTAGTTCACCAGGACAGTGAAGAGGTTGGA | 0.879
CCTGCTCGGTCAATGGTCAGCTAAAGCAGCTCGC | -0.375
TGGCCTAGGTCATGGGCCAGTATACCACGCGAAC | 1.62
CGACCTAGGTCAAAGGACAGTGAAAGGCGACGTA | 2.05
CGAACTAGGTGACCAGGACAGTGAAGAGGTTGGA | 0.673
ATATGAAGGTTAGGGTCATTCAGAAAGTAGGGAA | 4.6
CGAACTAGGTCAGAGGACAGTGAAAGGCGACGTA | 0.161
AATACAGGGTCGCTAGGCCAGAGTAGGTACGAAT | 0.828
TAGCCTAGGTCATGGGCCAGTTTACCACGCGAAC | 2.61
ATCGAAACGTCGTGAGGTGAGTATACAGAAAGGC | -0.25
CGGCCAAGGTCAAAGGTCAGTGAAGAGATGACGG | 6.67
GCTGCTAGGTCAGGTTGGTCGGCTAACGGGTACG | 0.166
TCTAGTAGGTTACGGGGGCATTCAGGGATGAAGA | 4.39
ATATGAAGGTTATCGGGTCATTCAGTTTGCGCAT | 5.41
TCATATAGGTTAAAGGTGAAAGTCGGTGTGGTAA | 3.02

Sequence | PBM binding z-score
CTATGTATGTTAAGGGGGTCATTCAGTTTGAAAG | 6.64
ATCGAAAGGTCGACGAGGTGAGAATACACCGTTT | 5.52
ATCTCTAGGTAAAGTTCAGCGAAAGATCGATAGA | 1.84
CTATGTAGGGTAAGGGGGTCATTCAGTTTGAAAG | 7.01
TCTAGTTCGTCACGGAGGTCACACACGACGGGTA | 4.68
ATCTCTAGGTGAAAGTTCAGTGAATCCCGAGGAT | 1.83
CCTAGCAGGCCACGGTCACTCAAGCATTTCGCTT | -0.261
TCGAGTAGGATACGGGGGCATTCAGGGATGAAGA | 2.49
TCGAGTAGGTTACGGCGGCATTCAGGGATGAAGA | -0.251
CCTTACGGTTCACTGACAGGTTATAGCATTTGGA | 2.6
CCTTACGGGTCAAGGTTATACCACGGGTGGTACG | 3.65
CCTTACGGGTCAGGGTTATAGCACGGGTGGTACG | 2.26
TCTTGTAGATCAAAGCTTAAGAAAGCCGAAGCCT | -0.115
CGAACTAGGTCACCAGGAGAGTGAAGAGGTTGGA | 1.71
CTATGTAGGTTAAGGGTGTCATTCAGTTTGAAAG | 3.24
CTTACTGGGCCAAAGGTCATTGATTCCAATGCTC | 4.77
CGAACTAGGTCAAAGGACAGTAAAAGGCGACGTA | 1.55
CAAAGTAGGTCACGAAAGGTCAAAGTCGAATGAC | 6.82
GATACAGGGGCAAGGCCAGAGTACGCGTATTGAT | 0.153
ATATGTAGGTTACATGCGGGTCATTCAGGCTATG | 3.78
